Shown are actives, neighbours in structure and some others; about 12% of the full set was active somewhere.
Sfp inh – inhibitors of Bacillus subtilis Sfp phosphopantetheinyl transferase. Q9F4F7. Biochemical Sfp PPTase activity, qHTS. Potency, µM, for the others: largest response in the series, negative = inhibition, most hits filed as inhibitors. 310,000 tested, 3.5% active;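 further: the enzyme is Sfp with the accession as filed and its product quenches rhodamine fluorescence; 0% = enzyme reaction without inhibitor and -100% = no enzyme wells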
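Compounds were incubated with enzyme (final 15 nM) for 15 min at room temperature before substrate addition started the reaction. Fluorescence at 525 nm excitation, 598 nm emission was recorded immediately and after 30 minutes.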
L3MBTL1 inh – inhibitors of human L3MBTL1; AlphaScreen L3MBTL1–H3K9me1 peptide binding; Potency, µM (highest dose often 57.1 µM), for inactives: top-dose activity, negative = inhibition, hits mostly inhibitors; 230,000 tested, 0.66% active; further: on the % scale 0 is the no-effect control and ±100 the full control effect; nearly all actives have a fitted effect of over 60% in size
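L3MBTL1 50 nM + b-AHA-H3(1-15)K9me1 75 nM, 30 min RT; compound added, 30 min RT; streptavidin donor/Ni-chelate acceptor beads 10 ug/mL each final, 30 min RT dark; AlphaScreen read.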
JMJD2A Tudor inh – inhibitors of human JMJD2A Tudor domain. AlphaScreen JMJD2A-Tudor / H3K4me3 peptide binding. 390,000 tested, 4.4% active. O75164. Potency, µM (series often up to 114 µM), without a hit: at the highest dose activity change, negative = inhibition, usual class: inhibitors; further: on the % scale 0 is the no-effect control and ±100 the full control effect; nearly all actives have a fitted effect of over 50% in size
BAZ2B block – blocks human BAZ2B. Q9UIF8. AlphaScreen BAZ2B-H3K14Ac peptide displacement. Potency, µM (top dose mostly 114 µM), for inactives: top-dose activity change, negative = inhibition, most hits filed as inhibitors. 360,000 tested, 4.4% active. AID 504333; further: on the % scale 0 is the no-effect control and ±100 the full control effect; nearly all actives have a fitted effect of over 60% in size
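In this displacement format the biotinylated H3(5-23) peptide acetylated at Lys14 serves as ligand at 50 nM, with BAZ2B at 50 nM in PBS pH 7.4 containing 0.01% Tween-20. Donor and acceptor beads are 10 ug/mL final.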
HP1b chromo inh – HP1-beta chromodomain-methylated histone interaction inhibition | P83916 | AlphaScreen HP1-beta / biotin-H3K9me3 peptide binding | Potency, µM (top dose mostly 114 µM), without a hit: at the highest dose activity change, negative = inhibition, actives largely listed as inhibitors | 390,000 tested, 0.56% active | AID 540317; further: nearly all actives have a fitted effect of over 70% in size
Target sequence (P83916 whole entry, looked up): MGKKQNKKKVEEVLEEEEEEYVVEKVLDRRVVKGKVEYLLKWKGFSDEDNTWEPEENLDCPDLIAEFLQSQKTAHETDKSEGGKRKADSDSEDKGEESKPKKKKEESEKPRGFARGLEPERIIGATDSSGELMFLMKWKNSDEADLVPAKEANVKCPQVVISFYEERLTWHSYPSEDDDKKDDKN
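Compound inhibition of the preformed complex between 50 nM HP1-beta and 50 nM biotinylated H3K9me3 peptide was read by AlphaScreen. Buffer was PBS pH 7.4 with 0.01% Tween-20. Incubations ran 30 min at room temperature, with 10 ug/mL donor/acceptor beads.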
G9a block – blocks human histone lysine methyltransferase G9a; Potency, µM (highest dose often 102 µM), without a hit: at the top dose activity, negative = inhibition, hits mostly inhibitors; Q96KQ7; 350,000 tested, 8.8% active; G9a H3K9 monomethylation, AlphaScreen, 2 h; further: on the % scale 0 is the no-effect control and ±100 the full control effect; nearly all actives have a fitted effect of over 75% in size
Target sequence (Q96KQ7 913-1193 limits assumed): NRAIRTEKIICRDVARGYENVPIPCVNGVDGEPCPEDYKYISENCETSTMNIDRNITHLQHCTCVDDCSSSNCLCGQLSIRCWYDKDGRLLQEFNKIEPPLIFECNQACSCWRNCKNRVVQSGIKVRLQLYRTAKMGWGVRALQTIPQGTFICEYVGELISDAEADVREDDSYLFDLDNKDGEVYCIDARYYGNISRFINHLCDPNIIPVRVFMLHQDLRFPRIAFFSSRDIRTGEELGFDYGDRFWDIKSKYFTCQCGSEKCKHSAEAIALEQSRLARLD
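Methyltransferase reactions run at room temperature for 2 h (20 nM enzyme, 500 nM biotin-H3K9 peptide, 20 uM SAM) after a 15 min compound preincubation; product detected by AlphaScreen beads and anti-H3K9me1 antibody.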
The depositor's hits bear a star; ? = inconclusive; . = no result given; [ ] = remark or other dose. The call rests on the fitted dose curve; in most records, active means well fitted curve in the direction sought with a large enough effect; inconclusive means small, poorly fitted or top-dose-only effect, or another doubt; inactive means no such curve, though single readings can be large; an effect the other way counts as inactive or inconclusive. Potency means the concentration at half of the fitted maximal effect.

SMILES	Sfp inh	L3MBTL1 inh	JMJD2A Tudor inh	BAZ2B block	HP1b chromo inh	G9a block
Clc1ccc(OCCCc2nc(-c3cccnc3)no2)c(Cl)c1	32µM*	47%	55%	60%	99%	137%
Cc1cc(N2O[C@H]3C=C[C@@H]2C3)no1	.	9%	79µM*	.	-1%	.
Cc1ccc(NS(=O)(=O)c2ccccc2)c(C)c1	.	.	50µM*	.	12%	.
COc1cccc(C2C(C(C)=O)=C(O)C(=O)N2CCNCCO)c1 (stereo not drawn)	16%	5%	.	-17%	.	24%[12.7 µM]
COc1ccc(C(=O)/C=C2\Sc3ccccc3N2C)cc1	0%	35%	30%	16%	85%	?
O=C(C1CCN(S(=O)(=O)c2ccccc2)CC1)N1CCC1	.	2%	1%	9%	33%	8%[59 µM]
N#CC1=C(N)OC2=C(C(=O)CCC2)C12CCC1(CC2)OCCO1	2%	-5%	-17%	-36%	5%	79µM*
Cc1cc(C)c(C)c(C(=O)c2ccccc2C(=O)O)c1C	17%	5%	-9%	-9%	27%	.
CCOc1ccc(CNC(=O)CS(=O)(=O)c2cccc3nsnc23)cc1	.	.	-20%	-5%	11%[57 µM]	6%[59 µM]
COc1ccc(N2C(=O)c3ccccc3NC2c2ccc(OC)c(COc3ccccn3)c2)cc1 (stereo not drawn)	2%	-10%	-7%[57.1 µM]	5%	1%[57 µM]	6%[59 µM]
Cc1cc(C(=O)N2CCN(c3ncccn3)CC2)nn1C	15%	4%	-4%	3%	34%	9%[59 µM]
CC(C)(C)c1ccc(OCC(O)CN2CCN(c3ccccn3)CC2)cc1 (stereo not drawn)	15%	.	8%	?	40%	50µM*
CS(=O)(=O)c1nc(-c2ccccc2)c(-c2ccccc2)[nH]1	?	-1%	-6%	?	3%	45µM*
Cc1cccc(NC(=S)NNC(=O)c2ccccc2Br)c1	-4%	3%	-15%	12%	5%	5µM*
COC(=O)c1ccccc1NC(=O)Nc1cccs1	40µM*	-15%	-8%	10%	0%	?
COc1ccc(/C(C)=N/NC(=O)c2cccc(S(=O)(=O)N3CCCC3)c2)c(O)c1	.	6.3µM*	?	2.8µM*	-3%	63%[2.33 µM]
CN(Cc1ccccc1)S(=O)(=O)c1ccc(NC(=S)NC(=O)C(C)(C)C)cc1	4%	-3%	-21%	-34%	18%	3.2µM*
Nc1ccccc1N=Cc1ccc(-c2cccc(Cl)c2)o1	32µM*	-11%	-22%	-25%	10%	?
CCn1cc(-c2n[nH]c(=S)n2-c2ccc(C)cc2Br)c(=O)c2ccc(C)nc21	6%	2%	?	-5%	55%	10µM*
O=[N+]([O-])c1ccc(SCc2c(F)cccc2Cl)nc1	-21%	-8%	56µM*	?	-21%	.
CCCC(NC(C)C(=O)N1C(C(=O)O)CC2CCCCC21)C(=O)OCC (stereo not drawn)	14%	.	.	.	.	-33%[2.33 µM]
COc1ccc(CN2CCN(c3ccccc3OC)CC2)cc1OC	-22%	0%	22µM*	50µM*	?	.
CN1CCN(CCOc2cccc(Cl)c2)CC1	14%	1%	?	?	24%	?
CCCCCCCC/C=C\C/C=C\C/C=C\CCCC(=O)O	17%	.	.	.	.	28%[59 µM]
O=C(CC(c1ccco1)S(=O)(=O)c1ccccc1)c1ccc(F)cc1 (stereo not drawn)	7.9µM*	34%[11.4 µM]	-30%	-33%	-2%	3.5µM*
SMILES	Sfp inh	L3MBTL1 inh	JMJD2A Tudor inh	BAZ2B block	HP1b chromo inh	G9a block
CCOc1cc(/C=N/Nc2nnc(C)n2N)ccc1O	56µM*	.	-15%	?	18%	25µM*
CCOC(=O)COc1ccc2nsnc2c1Cl	16%	6%	-10%	6%	37%	13%[2.33 µM]
Cc1ccc(-c2nn(-c3cc(N4CCNCC4)ccc3[N+](=O)[O-])c(=O)c3ccccc23)cc1	-26%	-16%	?	-37%	?	32µM*
COc1ccc(-c2sc3cc4c(cc3c2C#CC2(N)CCCCC2)OCO4)cc1	.	-6%	25µM*	10µM*	11%	4%[0.501 µM]
NC(=O)COc1ccc(C(=O)/C=C2/C(=O)Nc3ccccc32)cc1	-6%	.	?	-15%	-4%	79µM*
COc1ccc(OC)c(S(=O)(=O)NCCc2sc(C)nc2C)c1	.	.	-10%	3%	11%[57 µM]	11%[59 µM]
CC(/C=C/c1ccco1)=N\NC(=O)c1cccnc1	56µM*	.	-24%	-7%	10%	50µM*
Cc1ccc(C)c(NC(=O)C(=O)NCC(c2cccnc2)N2CCN(c3ccc(F)cc3)CC2)c1 (stereo not drawn)	.	.	-36%	-37%	10%	?
CCN1C(=O)/C(=C\N2CCN(C(=O)c3ccco3)CC2)SC1=S	8%	0%	-3%	-1%	38%	-3%
COc1cccc(CNC(=O)C(CC(C)C)NS(=O)(=O)c2ccc3c(c2)oc(=O)n3C)c1 (stereo not drawn)	.	.	-16%	-7%	27%	-4%[59 µM]
COC(=O)c1ccc(C2Nc3cccc4cccc(c34)N2)cc1	?	?	20µM*	35µM*	45µM*	28µM*
O=c1cnc2cnc(N3CCOCC3)nc2n1C1CC1	25%	.	.	.	.	4%[0.501 µM]
Cc1ccc(C(=O)N(Cc2ccco2)Cc2ccco2)cc1	.	.	-29%	?	13%	?
